The entries come from a sample that favours hits as a whole.
VCAM1 pot – enhances TNF alpha induced VCAM1 expression in HUVEC; HUVEC TNFa-stimulated VCAM-1 immunofluorescence, high-content imaging; scaled per plate to unstimulated/TNFa-only wells; actives 0.19% (n = 93,000); activation, % at 2 µM;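 active = activation above the screen mean plus 3 SD, with well images confirming the hit on visual review, cut at about 28% in these data, passing the limit was not always enough; inconclusive = activation above that limit but images do not confirm it; inactive = activation not above that limit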;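 also: signal is the number of cytoplasmic VCAM-1 stained grains per positive cell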
VCAM1 pot confirm – potentiators of TNFa-induced VCAM1 expression, confirmation, imaging, HUVEC, triplicate retest | activation, % at 2 µM | 230 tested, under 10 active | HUVEC TNFa-stimulated VCAM-1 immunofluorescence imaging | AID 1034 | shares compounds with VCAM1 pot;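 active = activation above 30% in triplicate retests at 2 µM, then confirmed by visual review of the well images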;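 also: scaled per plate between unstimulated and TNFa-stimulated DMSO control wells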
An asterisk follows results filed as active; ? = inconclusive.

SMILES | VCAM1 pot | others
Cc1c2cccn2cc[n+]1C | -24.4
CC1N(O)C(C)(C)C(c2ccccc2)=[N+]1[O-] (stereo not given) | -7.0
COc1cccc(NC(C)C(=O)N2CC(C)OC(C)C2)c1 (stereo not given) | -2.1
O=S(=O)(NCc1cc(-c2ccccc2Cl)no1)c1ccc(Cl)cc1 | -2.6
O=C1C(Cc2ccccc2)NC(=S)N1c1ccccc1 (stereo not given) | -53.6
Cc1c(C(=O)O)sc2nc3n(c(=O)c12)CCC(C)CC3 (stereo not given) | 0.0
CC(C)(CO)NC(=O)CCCOc1ccc(Cl)cc1Cl | -93.4
CC(C)NC(=O)c1ccccc1NC(=O)CCc1ccccc1 | 2.9
COc1ccc(NS(=O)(=O)c2ccc(C)c(C(=O)O)c2)cc1 | -7.4
CC(=O)c1ccc(N2CCN(S(=O)(=O)c3cccc(S(=O)(=O)N4CCOCC4)c3)CC2)cc1 | -7.6
CC(=O)c1cccc(N(CC(=O)O)S(C)(=O)=O)c1 | 0.5
CCc1c(C)nc(SC)n(CC#N)c1=O | -20.1
c1cncc(-c2nc(-c3ccc4c(c3)OCO4)cs2)c1 | 20.4
Cc1ccc(-c2csc3n[nH]c(=S)n23)cc1 | -3.9
Cn1c(Cn2nnc3ccccc32)nnc1SCC(=O)N1CCc2ccccc21 | 7.4
O=C(NCc1ccco1)c1ccc(S(=O)(=O)c2cccc(S(=O)(=O)N3CCOCC3)c2)cc1 | ? | VCAM1 pot confirm=-21.4
CC(C)(C)OC(=O)N1CC(O)CC1C(=O)OCC(=O)c1ccccc1 (stereo not given) | 21.3
NC(=O)C1CCN(C(=O)CSc2nc3ccccc3o2)CC1 | 2.8
CSc1cccc(NC(=O)c2c(Cl)cnn2C)c1 | -32.6
Cc1ccc(-c2nn(-c3ccccc3)cc2C2CC(c3cccs3)=NN2C(=O)CCCC(=O)O)cc1 (stereo not given) | 30.5* | VCAM1 pot confirm=-10.7
O=C1OC2CCC1(c1ccccc1)C2 (stereo not given) | -5.7
CCOCC(=O)Nc1nnc(C2CCCCC2)s1 | -20.6
CCOC(=O)N1CCN(/C=C(\C#N)c2nc3ccccc3s2)CC1 | -9.5
CC1=[N+]([O-])C(C)(C)C(C)N(O)C1=O (stereo not given) | 10.8
Cc1ccc(SCC(=O)NCc2cccnc2)cc1 | -8.0
SMILES | VCAM1 pot | others
CC(NC(=O)c1ccc(Cl)cc1)c1nnc(SCc2ccc([N+](=O)[O-])cc2)n1C (stereo not given) | -4.1
Cc1cccc(CCNC(=O)CN(C)S(=O)(=O)c2ccc3c(c2)c(=O)n(C)c(=O)n3C)c1 | -1.0
CC1=C(C(=O)OCc2ccccc2)C(c2ccoc2)C(C#N)=C(N)O1 (stereo not given) | -3.9
COc1ccccc1C(=O)N/C(=C/c1ccc(Br)cc1)C(=O)NCC(=O)O | -8.5
CC(=O)Nc1ccc(S(=O)(=O)NC(CC(=O)NC2CCCCC2C)C(C)C)cc1 (stereo not given) | 30.9* | VCAM1 pot confirm=-13.8
CCCCCn1nc(C)c2c(C)cc(=O)[nH]c21 | 16.6
Cc1nc(NCc2ccccc2)[nH]c(=O)c1CCC(C)C | ? | VCAM1 pot confirm=-16.4
O=C(CSc1nnnn1-c1ccccc1Cl)Nc1ccc2c(c1)OCCO2 | -2.2
CCOc1ccc(CCNC(=O)Cn2c(=O)oc3ccccc32)cc1OCC | 0.0
CCCN(CCC)C(=O)CSc1nc2ccccc2c(=O)n1C1CCCC1 | 63.1* | VCAM1 pot confirm=-7.9
CCCN1CCN(S(=O)(=O)c2ccc(OC)c(Br)c2)CC1 | -0.4
COc1ccc(Cl)cc1N(CC(=O)Nc1ccccc1SC)S(C)(=O)=O | -5.9
COc1cccc(C2C(C(C)=O)=C(O)C(=O)N2CCc2c[nH]c3ccccc23)c1 (stereo not given) | -1.9
CC(=O)Nc1sc2c(c1CN1CCN(c3ccc(F)cc3)CC1)CCCC2 | -5.1
CSc1nnc(-c2ccc(NC(=O)CCc3ccccc3)cc2)n1C | ? | VCAM1 pot confirm=-5.2
COc1ccc(C(=O)/C=C(\C)NCc2ccc3c(c2)OCO3)cc1 | 13.0
CCOC(=O)c1c(N)sc(-c2ccccc2)c1C | 45.3* | VCAM1 pot confirm=-10.1
COc1ccc(CN(CC(=O)NCC2CCCO2)C(=O)CNS(=O)(=O)c2ccc(C)cc2)cc1 (stereo not given) | 18.0
Cc1ccc(S(=O)(=O)NCC(c2ccccc2)N2CCN(CCC#N)CC2)cc1 (stereo not given) | -1.7
COc1cc(OC)c(C(=O)Nc2ccc(S(=O)(=O)Nc3ncccn3)cc2)cc1OC | -9.9
CC(=O)c1ccc(NS(=O)(=O)c2cccc(C)c2)cc1 | 72.5* | VCAM1 pot confirm=-7.7
CCNc1ccc(Br)cc(C(=O)/C=C/c2ccc(Cl)cc2Cl)c1=O | -5.5
Cc1cccc(Oc2ccc(C(=O)NC3CCSC3=O)cn2)c1C (stereo not given) | 12.4
COC(=O)C(C)Sc1nnc(-c2ccncc2)o1 (stereo not given) | -19.3
CN(CC(=O)N1CCN(c2ccccc2)CC1)S(=O)(=O)c1cnc[nH]1 | -4.2
SMILES | VCAM1 pot | others
COc1ccc(C)cc1NS(=O)(=O)c1ccc(NS(=O)(=O)c2ccc(NC(C)=O)cc2)cc1 | 1.5
Cc1cc(S(=O)(=O)N(Cc2ccc(F)cc2)CC2CCCO2)ccc1-n1cnnn1 (stereo not given) | -9.4
COC(=O)c1ccc(C2C(C(C)=O)=C(O)C(=O)N2CCO)cc1 (stereo not given) | 1.5
CN(C)c1oc(-c2ccccc2Cl)nc1C#N | 41.1* | VCAM1 pot confirm=5.0
CC(NC(=O)c1ccco1)C(c1cccs1)N1CCOCC1 (stereo not given) | 8.2
Cc1ccc(C(=O)C(OC(=O)COc2ccccc2C)c2ccccc2)cc1 (stereo not given) | -0.2
O=C(NCc1ccco1)c1cc2c(s1)CCCCC2 | 22.2
CCC1CCCCN1C(=O)CSc1nnc(-c2ccc3c(c2)OCCO3)o1 (stereo not given) | -7.9
Cc1cccc(NC(=O)c2sc3nc(-c4ccccc4)cn3c2C)n1 | 41.6* | VCAM1 pot confirm=-12.2
O=C(OCCCN=C1NS(=O)(=O)c2ccccc21)C1CC(=O)N(c2ccc(Cl)cc2)C1 (stereo not given) | 5.4
CCOC(=O)c1cnc2c(-c3ccccc3)cnn2c1N | ? | VCAM1 pot confirm=-4.4
COc1cc2c(cc1NC(=O)c1cc(-c3ccncc3)nc3ccc(C)cc13)oc1ccccc12 | -7.6
CCOC(=O)/C(=C\c1ccccc1)C(=O)c1cc(C(C)=O)c(Nc2ccccc2)s1 | 67.6* | VCAM1 pot confirm=-12.6
Cn1c(SCC(=O)CC(=O)Nc2ccccc2)nnc1-c1ccc(O)cc1 | -7.9
CCC(=O)NC(c1ccc([N+](=O)[O-])cc1)c1c(O)ccc2ccccc12 (stereo not given) | -5.1
COc1cc(OC)cc(-c2nnc(SCC(=O)N3c4ccccc4Sc4ccccc43)o2)c1 | 5.9
CC1(CC(=O)O)C(=O)N=C2C=CC=CN21 (stereo not given) | 7.6
CCn1c(SCC(=O)N2CCN(c3cccc(Cl)c3)CC2)nc2ccccc2c1=O | -96.1
COc1ccccc1N1CCN(C(=O)CSc2ccc3c(C)cc(C)nc3n2)CC1 | -5.3
Cn1c(=O)n(CCc2ccccc2)c(=O)c2c1nc1n2CCN1Cc1ccco1 | -0.2
Cn1nc(C(=O)NCC2CCCO2)c2ccccc2c1=O (stereo not given) | -95.0
COC(=O)c1c(NC(=O)CSc2nnc(-c3cccnc3)n2Cc2ccco2)sc(C)c1C | 6.6
Cc1ccc(OC(=O)CCC(=O)OCCCC(F)(F)C(F)(F)F)cc1 | ? | VCAM1 pot confirm=-7.9
Cn1c(Cn2nnc3ccccc32)nnc1SCC(=O)c1ccc(F)cc1 | -5.9
CCOC(=O)/C(=C\c1cccnc1)C(=O)c1cc(C(C)=O)c(Nc2ccccc2)s1 | -53.9
